Assay results reported in ChEMBL document CHEMBL2218924, “A broad activity screen in support of a chemogenomic map for kinase signalling research and drug discovery” (Biochem J, 2013).

Key:
[1] = biological target: G protein-coupled receptor kinase 6 (Homo sapiens) (UniProt P43250); conditions: at 10 µM
[2] = biological target: T1, Rhodopsin kinase GRK7 (Homo sapiens) (UniProt Q8WTQ7); conditions: at 1 µM
T1 sequence (whole entry): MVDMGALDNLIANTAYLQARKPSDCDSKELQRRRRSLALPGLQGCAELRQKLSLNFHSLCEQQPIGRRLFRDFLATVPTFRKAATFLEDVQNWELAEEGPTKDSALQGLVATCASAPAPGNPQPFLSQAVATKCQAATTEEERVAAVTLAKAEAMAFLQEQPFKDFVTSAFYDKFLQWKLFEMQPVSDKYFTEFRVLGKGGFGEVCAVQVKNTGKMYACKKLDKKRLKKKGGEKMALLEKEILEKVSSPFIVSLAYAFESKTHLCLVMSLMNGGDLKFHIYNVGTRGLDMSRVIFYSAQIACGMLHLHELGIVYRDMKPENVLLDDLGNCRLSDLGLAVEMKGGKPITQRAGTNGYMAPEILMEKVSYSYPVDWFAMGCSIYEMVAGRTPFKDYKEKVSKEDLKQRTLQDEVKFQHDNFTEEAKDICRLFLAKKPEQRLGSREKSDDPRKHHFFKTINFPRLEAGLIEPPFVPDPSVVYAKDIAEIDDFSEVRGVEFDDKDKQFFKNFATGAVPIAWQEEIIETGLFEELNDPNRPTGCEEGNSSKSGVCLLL

[3] = biological target: T1, Rhodopsin kinase GRK7 (Homo sapiens); conditions: at 10 µM
[4] = biological target: Glycogen synthase kinase-3 alpha (Homo sapiens) (UniProt P49840); conditions: at 1 µM
[5] = biological target: Glycogen synthase kinase-3 alpha (Homo sapiens) (UniProt P49840); conditions: at 10 µM
[6] = biological target: Glycogen synthase kinase-3 beta (Homo sapiens) (UniProt P49841); conditions: at 1 µM
[7] = biological target: Glycogen synthase kinase-3 beta (Homo sapiens) (UniProt P49841); conditions: at 10 µM
[8] = biological target: Homeodomain-interacting protein kinase 1 (Homo sapiens) (UniProt Q86Z02); conditions: at 10 µM
[9] = biological target: Homeodomain-interacting protein kinase 2 (Homo sapiens) (UniProt Q9H2X6); conditions: at 1 µM
[10] = biological target: Homeodomain-interacting protein kinase 2 (Homo sapiens) (UniProt Q9H2X6); conditions: at 10 µM
[11] = biological target: Homeodomain-interacting protein kinase 3 (Homo sapiens) (UniProt Q9H422); conditions: at 1 µM
[12] = biological target: Homeodomain-interacting protein kinase 3 (Homo sapiens) (UniProt Q9H422); conditions: at 10 µM
[13] = biological target: T2, Serine/threonine-protein kinase haspin (Homo sapiens) (UniProt Q8TF76); conditions: at 1 µM
T2 sequence (whole entry): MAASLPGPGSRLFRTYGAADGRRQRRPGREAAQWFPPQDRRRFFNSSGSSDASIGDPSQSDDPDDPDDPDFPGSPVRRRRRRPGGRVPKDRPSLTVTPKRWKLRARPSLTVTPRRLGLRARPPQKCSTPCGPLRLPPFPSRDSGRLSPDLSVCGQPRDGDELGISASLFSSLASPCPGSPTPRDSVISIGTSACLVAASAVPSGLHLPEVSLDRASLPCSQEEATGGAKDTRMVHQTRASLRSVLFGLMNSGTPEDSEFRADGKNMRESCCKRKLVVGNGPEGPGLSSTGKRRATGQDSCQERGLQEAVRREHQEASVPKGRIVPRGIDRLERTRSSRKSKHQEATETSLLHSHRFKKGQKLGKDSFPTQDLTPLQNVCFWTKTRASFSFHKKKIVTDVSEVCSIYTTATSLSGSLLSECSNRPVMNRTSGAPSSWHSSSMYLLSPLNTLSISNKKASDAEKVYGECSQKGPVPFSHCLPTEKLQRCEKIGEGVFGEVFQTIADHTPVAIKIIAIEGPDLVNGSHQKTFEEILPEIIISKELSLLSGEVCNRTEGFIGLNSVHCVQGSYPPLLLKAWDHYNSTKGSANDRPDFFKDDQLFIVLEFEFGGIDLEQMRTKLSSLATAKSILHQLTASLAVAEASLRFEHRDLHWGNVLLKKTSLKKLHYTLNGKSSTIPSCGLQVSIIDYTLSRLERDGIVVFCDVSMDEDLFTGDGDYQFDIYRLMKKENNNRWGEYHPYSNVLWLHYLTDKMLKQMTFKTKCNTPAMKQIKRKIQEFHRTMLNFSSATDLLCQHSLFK

[14] = biological target: T2, Serine/threonine-protein kinase haspin (Homo sapiens); conditions: at 10 µM
[15] = biological target: Tyrosine-protein kinase HCK (Homo sapiens) (UniProt P08631); conditions: at 1 µM
[16] = biological target: Tyrosine-protein kinase HCK (Homo sapiens) (UniProt P08631); conditions: at 10 µM
[17] = biological target: Tyrosine-protein kinase HCK (Homo sapiens) (UniProt P08631); conditions: at 1 µM; remark: listed apart in the source
[18] = biological target: Tyrosine-protein kinase HCK (Homo sapiens) (UniProt P08631); conditions: at 10 µM; remark: listed apart in the source
[19] = biological target: Insulin-like growth factor 1 receptor (Homo sapiens) (UniProt P08069); conditions: at 1 µM
[20] = biological target: Homeodomain-interacting protein kinase 1 (Homo sapiens) (UniProt Q86Z02); conditions: at 1 µM

Sequence of Homeodomain-interacting protein kinase 2 (Homo sapiens) (Q9H2X6 whole entry, looked up): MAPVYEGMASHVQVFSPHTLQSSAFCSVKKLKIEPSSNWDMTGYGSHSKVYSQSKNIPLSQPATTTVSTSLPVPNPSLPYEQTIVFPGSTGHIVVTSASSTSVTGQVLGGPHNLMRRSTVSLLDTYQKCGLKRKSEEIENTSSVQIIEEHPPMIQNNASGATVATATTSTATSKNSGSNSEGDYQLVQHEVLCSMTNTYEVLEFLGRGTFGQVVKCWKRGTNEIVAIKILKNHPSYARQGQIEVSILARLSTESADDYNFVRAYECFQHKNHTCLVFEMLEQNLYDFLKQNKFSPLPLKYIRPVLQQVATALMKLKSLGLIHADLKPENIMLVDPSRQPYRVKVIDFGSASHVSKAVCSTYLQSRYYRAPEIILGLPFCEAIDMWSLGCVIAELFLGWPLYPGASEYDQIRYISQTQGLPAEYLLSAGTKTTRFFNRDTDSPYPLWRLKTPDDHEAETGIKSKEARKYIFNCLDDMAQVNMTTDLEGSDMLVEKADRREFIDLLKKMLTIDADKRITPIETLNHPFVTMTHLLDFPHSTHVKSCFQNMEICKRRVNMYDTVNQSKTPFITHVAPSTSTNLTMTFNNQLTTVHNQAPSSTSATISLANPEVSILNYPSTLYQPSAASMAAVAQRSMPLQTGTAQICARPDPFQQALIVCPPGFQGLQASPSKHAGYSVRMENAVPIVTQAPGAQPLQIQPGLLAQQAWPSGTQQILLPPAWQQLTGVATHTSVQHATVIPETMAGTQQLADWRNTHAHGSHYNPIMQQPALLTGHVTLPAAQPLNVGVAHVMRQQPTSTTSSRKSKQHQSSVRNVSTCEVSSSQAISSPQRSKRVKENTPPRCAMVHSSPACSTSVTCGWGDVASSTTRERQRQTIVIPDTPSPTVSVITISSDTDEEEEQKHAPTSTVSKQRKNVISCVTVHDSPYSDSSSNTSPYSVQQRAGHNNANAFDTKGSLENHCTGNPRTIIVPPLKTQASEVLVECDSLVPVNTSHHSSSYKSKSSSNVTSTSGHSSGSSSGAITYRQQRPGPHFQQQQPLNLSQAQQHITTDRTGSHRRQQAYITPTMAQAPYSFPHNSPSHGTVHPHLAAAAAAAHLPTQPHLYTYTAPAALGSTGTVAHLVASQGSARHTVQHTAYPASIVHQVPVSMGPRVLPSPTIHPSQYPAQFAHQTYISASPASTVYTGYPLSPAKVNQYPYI
Sequence of Homeodomain-interacting protein kinase 1 (Homo sapiens) (Q86Z02 whole entry, looked up): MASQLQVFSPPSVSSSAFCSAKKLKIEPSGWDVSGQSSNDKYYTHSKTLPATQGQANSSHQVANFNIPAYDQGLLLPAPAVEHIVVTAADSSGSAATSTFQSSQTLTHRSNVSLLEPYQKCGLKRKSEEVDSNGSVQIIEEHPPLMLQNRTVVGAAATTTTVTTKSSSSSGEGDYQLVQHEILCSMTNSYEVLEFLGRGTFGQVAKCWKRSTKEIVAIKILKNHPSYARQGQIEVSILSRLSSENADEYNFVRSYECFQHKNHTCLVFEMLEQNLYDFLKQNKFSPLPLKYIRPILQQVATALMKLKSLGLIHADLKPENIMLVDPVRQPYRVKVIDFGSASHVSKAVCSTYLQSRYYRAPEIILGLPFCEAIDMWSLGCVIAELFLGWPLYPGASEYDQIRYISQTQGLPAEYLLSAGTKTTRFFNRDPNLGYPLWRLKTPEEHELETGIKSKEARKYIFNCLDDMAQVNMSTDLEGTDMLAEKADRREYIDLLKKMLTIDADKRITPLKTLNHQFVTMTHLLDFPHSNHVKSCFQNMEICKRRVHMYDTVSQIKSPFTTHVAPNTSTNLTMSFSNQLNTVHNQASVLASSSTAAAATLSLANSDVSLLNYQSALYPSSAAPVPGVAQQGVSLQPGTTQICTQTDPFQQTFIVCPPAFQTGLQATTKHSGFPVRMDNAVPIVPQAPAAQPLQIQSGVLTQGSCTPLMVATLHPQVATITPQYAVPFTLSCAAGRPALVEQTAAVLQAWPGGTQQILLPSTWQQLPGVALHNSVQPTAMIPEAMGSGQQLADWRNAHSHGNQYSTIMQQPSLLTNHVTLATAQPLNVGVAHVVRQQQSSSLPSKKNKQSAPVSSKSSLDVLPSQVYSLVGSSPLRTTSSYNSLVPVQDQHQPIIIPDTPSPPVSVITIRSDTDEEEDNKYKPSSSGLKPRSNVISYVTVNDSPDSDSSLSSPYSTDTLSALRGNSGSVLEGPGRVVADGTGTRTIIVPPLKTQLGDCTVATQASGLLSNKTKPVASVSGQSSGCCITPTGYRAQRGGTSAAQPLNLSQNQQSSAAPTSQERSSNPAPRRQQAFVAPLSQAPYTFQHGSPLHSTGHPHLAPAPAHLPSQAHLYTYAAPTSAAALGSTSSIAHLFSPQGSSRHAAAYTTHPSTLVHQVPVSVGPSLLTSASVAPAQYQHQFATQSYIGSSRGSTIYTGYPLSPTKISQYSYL
Sequence of Glycogen synthase kinase-3 alpha (Homo sapiens) (P49840 2-483 limits assumed): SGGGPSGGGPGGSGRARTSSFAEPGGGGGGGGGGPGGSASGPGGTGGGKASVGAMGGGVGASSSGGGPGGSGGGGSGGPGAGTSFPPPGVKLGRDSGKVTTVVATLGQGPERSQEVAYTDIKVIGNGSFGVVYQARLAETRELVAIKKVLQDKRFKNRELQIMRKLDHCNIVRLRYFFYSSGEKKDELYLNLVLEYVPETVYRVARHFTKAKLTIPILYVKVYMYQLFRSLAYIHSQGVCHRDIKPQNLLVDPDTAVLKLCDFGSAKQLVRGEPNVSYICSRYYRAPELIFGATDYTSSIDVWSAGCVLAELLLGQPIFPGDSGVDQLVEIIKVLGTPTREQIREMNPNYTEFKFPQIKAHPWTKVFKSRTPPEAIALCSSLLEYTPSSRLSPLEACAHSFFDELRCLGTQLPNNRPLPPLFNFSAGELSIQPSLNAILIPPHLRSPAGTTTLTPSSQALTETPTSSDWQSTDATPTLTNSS
Sequence of Homeodomain-interacting protein kinase 3 (Homo sapiens) (Q9H422 whole entry, looked up): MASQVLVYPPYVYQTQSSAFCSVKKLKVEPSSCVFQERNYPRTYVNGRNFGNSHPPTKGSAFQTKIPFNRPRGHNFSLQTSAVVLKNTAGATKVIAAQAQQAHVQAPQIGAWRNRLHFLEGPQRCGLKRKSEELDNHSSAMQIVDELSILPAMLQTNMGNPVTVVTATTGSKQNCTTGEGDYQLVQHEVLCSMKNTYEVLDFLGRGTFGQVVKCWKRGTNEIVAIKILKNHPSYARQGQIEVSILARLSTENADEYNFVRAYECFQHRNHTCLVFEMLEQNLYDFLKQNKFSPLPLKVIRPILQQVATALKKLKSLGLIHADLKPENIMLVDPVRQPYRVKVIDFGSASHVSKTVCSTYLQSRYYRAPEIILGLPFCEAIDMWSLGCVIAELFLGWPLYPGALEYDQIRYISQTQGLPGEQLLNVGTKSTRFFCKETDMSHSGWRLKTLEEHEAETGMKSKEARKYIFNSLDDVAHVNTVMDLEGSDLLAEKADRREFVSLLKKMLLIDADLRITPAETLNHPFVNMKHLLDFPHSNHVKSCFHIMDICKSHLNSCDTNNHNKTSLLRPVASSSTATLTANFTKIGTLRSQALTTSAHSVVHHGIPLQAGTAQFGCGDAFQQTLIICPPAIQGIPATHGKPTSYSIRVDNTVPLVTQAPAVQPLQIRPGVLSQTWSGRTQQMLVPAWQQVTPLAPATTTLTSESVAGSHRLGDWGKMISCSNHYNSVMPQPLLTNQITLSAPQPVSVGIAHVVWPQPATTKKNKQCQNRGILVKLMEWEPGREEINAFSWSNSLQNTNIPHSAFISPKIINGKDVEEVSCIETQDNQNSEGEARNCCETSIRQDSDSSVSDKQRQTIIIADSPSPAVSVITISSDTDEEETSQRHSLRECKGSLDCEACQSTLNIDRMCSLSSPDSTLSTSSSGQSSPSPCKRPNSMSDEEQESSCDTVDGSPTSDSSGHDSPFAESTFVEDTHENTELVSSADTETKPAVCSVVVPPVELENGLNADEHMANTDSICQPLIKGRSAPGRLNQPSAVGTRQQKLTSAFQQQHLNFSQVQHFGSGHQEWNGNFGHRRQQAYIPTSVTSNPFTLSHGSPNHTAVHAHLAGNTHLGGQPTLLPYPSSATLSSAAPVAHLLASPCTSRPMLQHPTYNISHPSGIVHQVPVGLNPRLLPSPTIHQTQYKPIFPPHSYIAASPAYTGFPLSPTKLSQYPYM
Sequence of Glycogen synthase kinase-3 beta (Homo sapiens) (P49841 whole entry, looked up): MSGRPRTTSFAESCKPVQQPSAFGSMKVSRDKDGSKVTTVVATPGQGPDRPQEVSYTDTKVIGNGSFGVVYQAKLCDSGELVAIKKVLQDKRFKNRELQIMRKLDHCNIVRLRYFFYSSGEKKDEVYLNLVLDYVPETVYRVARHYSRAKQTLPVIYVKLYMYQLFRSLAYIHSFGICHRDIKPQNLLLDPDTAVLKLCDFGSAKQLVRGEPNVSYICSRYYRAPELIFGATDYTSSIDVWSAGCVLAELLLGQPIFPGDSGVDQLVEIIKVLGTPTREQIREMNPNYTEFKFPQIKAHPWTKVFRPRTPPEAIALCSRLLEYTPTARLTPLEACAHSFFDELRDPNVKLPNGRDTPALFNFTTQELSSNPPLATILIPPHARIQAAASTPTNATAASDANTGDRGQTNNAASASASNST
Sequence of G protein-coupled receptor kinase 6 (Homo sapiens) (P43250 whole entry, looked up): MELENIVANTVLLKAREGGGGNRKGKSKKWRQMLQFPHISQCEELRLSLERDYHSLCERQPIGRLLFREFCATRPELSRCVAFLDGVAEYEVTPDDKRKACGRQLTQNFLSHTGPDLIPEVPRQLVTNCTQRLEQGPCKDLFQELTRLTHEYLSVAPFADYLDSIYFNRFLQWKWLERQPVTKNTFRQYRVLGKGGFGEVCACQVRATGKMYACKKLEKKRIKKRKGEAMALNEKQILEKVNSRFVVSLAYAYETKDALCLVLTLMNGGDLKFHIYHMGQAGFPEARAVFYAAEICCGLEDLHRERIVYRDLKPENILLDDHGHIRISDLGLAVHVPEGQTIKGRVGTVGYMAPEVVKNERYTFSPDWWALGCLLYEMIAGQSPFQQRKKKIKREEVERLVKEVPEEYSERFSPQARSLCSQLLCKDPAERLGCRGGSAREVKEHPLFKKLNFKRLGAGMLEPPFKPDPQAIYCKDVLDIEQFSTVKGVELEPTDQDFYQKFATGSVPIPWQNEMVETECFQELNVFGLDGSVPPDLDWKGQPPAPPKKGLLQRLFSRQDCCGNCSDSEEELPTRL

SMILES | residual activity [1] [%] | residual activity [2] [%] | residual activity [3] [%] | residual activity [4] [%] | residual activity [5] [%] | residual activity [6] [%] | residual activity [7] [%] | residual activity [8] [%] | residual activity [9] [%] | residual activity [10] [%] | residual activity [11] [%] | residual activity [12] [%] | residual activity [13] [%] | residual activity [14] [%] | residual activity [15] [%] | residual activity [16] [%] | residual activity [17] [%] | residual activity [18] [%] | residual activity [19] [%] | residual activity [20] [%]
CCn1cnc2c(Nc3cccc(Cl)c3)nc(N[C@@H]3CCCC[C@@H]3N)nc21 | 68 | 74 | 24 | 123 | 119 | 132 | 136 | 81 | 85 | 47 | 99 | 80 | 48 | 3 | 24 | 4 | 24 | 4 | 95 | –
COc1cc2ncnc(Nc3ccc(OCc4ccccc4)cc3)c2cc1OC | 97 | 105 | 99 | 100 | 160 | 104 | 119 | 105 | 104 | 84 | 100 | 96 | 77 | 45 | 35 | 19 | 90 | 83 | 120 | 102
O=[N+]([O-])/C=C/c1ccc2c(c1)OCO2 | 89 | 103 | 86 | 125 | 113 | – | 74 | 112 | 93 | – | 101 | 99 | 128 | 115 | 85 | 73 | – | 94 | 131 | 96
CC(C)[C@H](CO)Nc1nc(Nc2cccc(Cl)c2)c2ncn(C(C)C)c2n1 | – | 95 | 44 | – | – | 134 | 57 | 49 | 88 | 36 | – | 77 | 100 | 94 | 20 | 4 | 30 | 4 | 98 | 97
CC(C)(C)c1cc(C=C(C#N)C#N)cc(Br)c1O | 104 | 113 | 102 | 117 | 74 | 106 | 96 | 104 | 101 | 71 | 101 | 98 | 105 | 54 | 77 | 8 | 102 | – | 130 | 107
O=C1c2ccccc2-c2nc3nnnn3nc21 | – | – | – | 101 | 120 | 115 | 101 | – | – | – | – | – | – | 74 | – | 76 | – | – | 129 | –
O=C1NC(=O)c2c1c1c3ccccc3n3c1c1c2c2ccccc2n1C1CCC3O1 | – | – | – | 15 | 3 | 40 | 23 | – | 42 | 26 | -2 | -2 | 50 | 22 | 76 | 94 | 92 | 83 | 73 | –
CN[C@@H]1C[C@H]2O[C@@](C)([C@@H]1OC)n1c3ccccc3c3c4c(c5c6ccccc6n2c5c31)C(=O)NC4 | – | – | – | – | – | – | – | – | – | – | 74 | 27 | – | – | 0 | – | – | – | – | 87
COc1cc(OC)c(/C=C2\C(=O)Nc3ccccc32)c(OC)c1 | 91 | 95 | 84 | 105 | 95 | 132 | 106 | 98 | 104 | 96 | 103 | 98 | 70 | 61 | 89 | 69 | 93 | – | 93 | 102
